Experimental data reported in the supplement of paper PMC6089552.
Hit rate of the full screen: of about 3,200 compounds, about 300 (9.4%) showed activity. Shown is part of a subset that was picked to be rich in actives.

System: A673/TR/shEF
Test: cell viability (LOESS-normalised, relative to median of negative controls) (log2 ratio); higher = more viable cells (less compound effect), active = hit call of the paper (over 3 MAD below the median)
Conditions: treatment time: 72 h
Outline: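 For three days, A673/TR/shEF Ewing sarcoma cells in 384-well plates (1,500 per well) were treated with library compounds at two or more concentrations or with DMSO controls, after doxycycline had been added or withheld 24 h beforehand to induce EWS-FLI1 shRNA knockdown. Viability was read by CellTiter-Glo luminescence on an Envision reader. The data were LOESS-corrected per plate, divided by the median of negative controls and log2-transformed.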

[1] = 0.25 µM, library screen: screen1, EWS-FLI1 expression: high (no doxycycline)
[2] = 0.25 µM, library screen: screen1, EWS-FLI1 expression: low (doxycycline-induced shRNA knockdown)
[3] = 2.5 µM, library screen: screen1, EWS-FLI1 expression: high (no doxycycline)
[4] = 2.5 µM, library screen: screen1, EWS-FLI1 expression: low (doxycycline-induced shRNA knockdown)
[5] = 0.103 µM, library screen: screen3, EWS-FLI1 expression: high (no doxycycline)
[6] = 0.103 µM, library screen: screen3, EWS-FLI1 expression: low (doxycycline-induced shRNA knockdown)
[7] = 0.308 µM, library screen: screen3, EWS-FLI1 expression: high (no doxycycline)
[8] = 0.308 µM, library screen: screen3, EWS-FLI1 expression: low (doxycycline-induced shRNA knockdown)
[9] = 0.926 µM, library screen: screen3, EWS-FLI1 expression: high (no doxycycline)
[10] = 0.926 µM, library screen: screen3, EWS-FLI1 expression: low (doxycycline-induced shRNA knockdown)
[11] = 2.8 µM, library screen: screen3, EWS-FLI1 expression: high (no doxycycline)
[12] = 2.8 µM, library screen: screen3, EWS-FLI1 expression: low (doxycycline-induced shRNA knockdown)
[13] = 8.3 µM, library screen: screen3, EWS-FLI1 expression: high (no doxycycline)
[14] = 8.3 µM, library screen: screen3, EWS-FLI1 expression: low (doxycycline-induced shRNA knockdown)
[15] = 25 µM, library screen: screen3, EWS-FLI1 expression: high (no doxycycline)
[16] = 25 µM, library screen: screen3, EWS-FLI1 expression: low (doxycycline-induced shRNA knockdown)

Measured: cell viability (log2)

CCN(CC)S(=O)(=O)c1ccc(C(=O)N(CCC(=O)OC)c2ccccn2)cc1
inactive: [1] 0.0834 | [2] 0.147 | [3] 0.162 | [4] 0.127

Cn1c(CNc2ccc(C(=N)N)cc2)nc2cc(C(=O)N(CCC(=O)O)c3ccccn3)ccc21
inactive: [5] 0.00826 | [6] 0.00201 | [7] 0.0563 | [8] 0.0276 | [9] 0.0456 | [10] 0.123 | [11] -0.0294 | [12] 0.0652 | [13] 0.0628 | [14] 0.0736 | [15] 0.0838 | [16] 0.0437

CCCCCCOC(=O)/N=C(/N)c1ccc(NCc2nc3cc(C(=O)N(CCC(=O)OCC)c4ccccn4)ccc3n2C)cc1
active: [15] -0.441
inactive: [5] -0.0699 | [6] -0.0234 | [7] -0.0119 | [8] -0.019 | [9] 0.046 | [10] -0.0404 | [11] -0.0778 | [12] 0.0123 | [13] -0.0381 | [14] 0.0285 | [16] 0.0312

NCCCCCN
inactive: [1] 0.0699 | [2] 0.0406 | [3] 0.114 | [4] 0.103

Cc1coc2ccccc2c1=O
inactive: [1] 0.143 | [2] 0.1 | [3] 0.138 | [4] 0.165

CC1=CC(=O)CC(C)(C)[C@@]1(O)/C=C/C(C)=C\C(=O)O
inactive: [1] 0.103 | [2] 0.084 | [3] 0.143 | [4] 0.165

CC(=O)O[C@@H]1CC2C(C)(C)CCC(=O)[C@]2(C)C2CC[C@@]3(C)[C@H](c4ccoc4)OC(=O)C4OC43[C@@]21C (some centres undefined)
inactive: [1] 0.0305 | [2] 0.0828 | [3] 0.127 | [4] 0.0866

O=C(NC(C(=O)N1CCCCC1)=C1CCCCC1)c1ccccc1
inactive: [1] 0.107 | [2] 0.0798 | [3] 0.0724 | [4] 0.127

COC(=O)C1=C(C)N=c2s/c(=C/c3ccc(OC)cc3OC)c(=O)n2C1c1cccs1 (centres undefined)
inactive: [1] 0.0522 | [2] 0.13 | [3] 0.0666 | [4] 0.065

CCCCCCCCCCCC1=C(O)C(=O)C=C(O)C1=O
inactive: [1] 0.161 | [2] 0.0381 | [3] 0.097 | [4] 0.0519

CCCCCCCCc1ccc(CCC(N)(CO)CO)cc1
active: [15] -0.341 | [16] -0.161
inactive: [5] 0.0814 | [6] 0.0528 | [7] 0.0332 | [8] -0.0148 | [9] 0.0328 | [10] 0.0341 | [11] 0.00825 | [12] 0.0473 | [13] -0.0193 | [14] 0.0563

CC(=O)O[C@H]1C[C@@H](OC(C)=O)C(C)(C)C2CC(=O)[C@]3(C)C(CC[C@@]4(C)[C@H](c5ccoc5)OC(=O)[C@H]5O[C@]543)[C@]21C (some centres undefined)
inactive: [1] 0.116 | [2] 0.174 | [3] 0.177 | [4] 0.123

CCCCCCCCCCC[C@@H](C[C@@H]1OC(=O)[C@H]1CCCCCC)OC(=O)[C@H](CC(C)C)NC=O
inactive: [5] 0.0583 | [6] 0.00452 | [1] -0.0226 | [2] 0.0354 | [7] 0.0475 | [8] 0.11 | [9] -0.01 | [10] 0.0194 | [4] 0.178 | [11] -0.0124 | [12] 0.136 | [13] -0.103 | [14] -0.0203 | [15] -0.119 | [16] -0.0365
active: [3] -0.116

COC(=O)C[C@H]1C(C)(C)C2(Cl)O[C@@]34CC2C(=O)[C@]1(C)C3CC[C@]1(C)C4=CC(=O)O[C@H]1c1ccoc1 (some centres undefined)
inactive: [1] 0.0526 | [2] 0.0775 | [3] 0.126 | [4] 0.163

C=C1C(=O)O[C@@H]2C[C@@]3(C)CCC[C@H](C)C3=C[C@H]12
inactive: 0.025 µM, library screen: screen2, EWS-FLI1 expression: high (no doxycycline) 0.148 | 0.025 µM, library screen: screen2, EWS-FLI1 expression: low (doxycycline-induced shRNA knockdown) 0.0581 | [1] 0.0724 | [2] -0.00207 | 0.25 µM, library screen: screen2, EWS-FLI1 expression: high (no doxycycline) 0.177 | 0.25 µM, library screen: screen2, EWS-FLI1 expression: low (doxycycline-induced shRNA knockdown) 0.0288 | [3] 0.152 | [4] 0.0584 | 2.5 µM, library screen: screen2, EWS-FLI1 expression: high (no doxycycline) 0.0901 | 2.5 µM, library screen: screen2, EWS-FLI1 expression: low (doxycycline-induced shRNA knockdown) 0.000642 | 25 µM, library screen: screen2, EWS-FLI1 expression: high (no doxycycline) -0.0554 | 25 µM, library screen: screen2, EWS-FLI1 expression: low (doxycycline-induced shRNA knockdown) -0.102
